mIDH1 inhibitor: blocks human mutant IDH1 R132H enzyme. O75874. IDH1-R132H enzyme, NADPH consumption, diaphorase/resazurin fluorescence. Potency, µM (doses to about 76.6 µM), hits mostly inhibitors. 390,000 compounds, 0.093% hits. AID 602179; also: nearly all actives have a fitted effect of over 65% in size
Target sequence (O75874 whole entry R132H, stated change not applied): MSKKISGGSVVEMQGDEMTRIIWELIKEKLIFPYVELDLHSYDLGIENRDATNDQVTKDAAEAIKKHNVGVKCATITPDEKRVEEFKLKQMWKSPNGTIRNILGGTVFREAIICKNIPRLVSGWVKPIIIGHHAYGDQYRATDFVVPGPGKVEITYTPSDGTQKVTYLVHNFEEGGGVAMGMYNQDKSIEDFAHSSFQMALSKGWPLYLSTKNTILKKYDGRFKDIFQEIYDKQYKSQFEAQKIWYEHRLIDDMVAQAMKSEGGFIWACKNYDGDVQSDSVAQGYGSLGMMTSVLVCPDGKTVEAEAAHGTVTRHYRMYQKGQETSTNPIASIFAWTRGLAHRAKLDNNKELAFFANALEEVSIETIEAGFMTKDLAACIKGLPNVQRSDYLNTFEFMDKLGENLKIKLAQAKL
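IDH1-R132H (0.5 ug/mL dispensed) in pH 7.5 Tris buffer was preincubated 30 min with compound, then given a substrate mix of 0.016 mM NADPH and 2 mM alpha-KG for 80 min at room temperature; remaining NADPH was read by diaphorase/resazurin fluorescence.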
S-ASM inh: human S-ASM enzyme inhibition; P17405; placental ASM, HMU-PC fluorogenic substrate, 60 min; Potency, µM (doses to about 57.5 µM), usual class: inhibitors; 340,000 compounds, 0.006% hits
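Steps: dispense placental human ASM, pin compound, wait 10 min at room temperature, add HMU-PC0 substrate at 9 uM final, incubate 60 min at 37 °C, add stop solution raising pH to 10, read fluorescence.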
Anesthetic bind: candidate novel general anesthetic via apoferritin binding; P02791; apoferritin/1-aminoanthracene competitive binding, fluorescence; Potency, µM (highest dose often 77.5 µM), actives largely listed as inhibitors; 350,000 compounds, 0.074% hits; AID 485281; also: nearly all actives have a fitted effect of over 20% in size
Target sequence (P02791 2-175 limits assumed): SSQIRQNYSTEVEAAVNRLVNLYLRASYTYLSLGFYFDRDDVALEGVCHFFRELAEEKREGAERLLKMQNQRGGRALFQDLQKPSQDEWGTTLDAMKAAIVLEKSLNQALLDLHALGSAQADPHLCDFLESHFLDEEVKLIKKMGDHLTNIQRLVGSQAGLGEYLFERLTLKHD
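Apoferritin-based anesthetic binding model; compound displacement of fluorescent 1-AMA measured as endpoint fluorescence after 10 minutes at room temperature, scaled to free-ligand and complex controls.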
hERG WT inh: KCNH2 (human, wildtype) channel inhibition. U2OS, BacMam KCNH2, thallium flux FluxOr; hits give low values. activity change, % at 1.84 µM. 340,000 compounds, 0.37% hits;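 active = maximum activity change below -70%; inconclusive = maximum activity change between -70% and -50%; inactive = maximum activity change above -50%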
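U2OS cells were transduced with wild-type KCNH2 virus (2.03 x 10^8 / mL) for 4 h at room temperature, then cultured overnight at 37 C. Thallium flux was read with FluxOr dye. Rate constants were normalized to DMSO controls.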
KCNH2 3.1 inh: blocks the human KCNH2 3.1 channel isoform; U2OS KCNH2 3.1, thallium flux FluxOr; hits give low values; activity change, % (tested at about 1.8 µM); 340,000 compounds, 0.95% hits;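 active = maximum activity change below -70%; inconclusive = maximum activity change from -70% to -50%; inactive = maximum activity change above -50%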;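 also: thallium influx rate constant from kinetic fluorescence after stimulation buffer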
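Virally transduced U2OS (3.1 isoform, 4 h infection in dark at RT) → overnight 37 C → FluxOr + Red40 in HBSS/HEPES, 45 min → stimulation buffer, 2 min kinetic read → rate constant vs DMSO controls.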
IDH1 autofl: autofluorescence interference, mutant IDH1 hit counter-screen. shares compounds with mIDH1 inhibitor. 750 tested, under 10 active. inhibition of signal, % at 51.2 µM. Resorufin detection reagent fluorescence interference, cell-free
IDH1 WT: wild-type IDH1 (human) inhibition counterscreen; WT IDH1 enzyme, NADPH diaphorase/resazurin fluorescence; 750 compounds, 9% hits; Potency, µM (doses to about 115 µM), most hits filed as inhibitors; shares compounds with mIDH1 inhibitor; also: nearly all actives have a fitted effect of over 55% in size
Target sequence (O75874 whole entry, looked up): as the sequence (O75874 whole entry R132H, stated change not applied) above, with H132R counted along it
IDH1 R132H conf: inhibits human mutant IDH1 enzyme in cherrypick confirmation. shares compounds with mIDH1 inhibitor. IDH1 R132H enzyme, NADPH diaphorase/resazurin fluorescence. Potency, µM (top dose mostly 76.6 µM), hits mostly inhibitors. 750 compounds, 83% hits. AID 624002; also: nearly all actives have a fitted effect of over 50% in size
A number is an active result; – = inactive; ? = inconclusive; · = not tested or not shown; [ ] = dose if it differs, or a comment. An excerpt weighted towards active compounds, which were near 1.2% of everything screened. Unless noted, calls follow the shape of the dose curve; as a rule, active = well fitted curve in the direction sought with a large enough effect; inconclusive = small, poorly fitted or top-dose-only effect, or another doubt; inactive = no such curve, though single readings can be large; an effect the other way counts as inactive or inconclusive.

SMILES | mIDH1 inhibitor | S-ASM inh | Anesthetic bind | hERG WT inh | KCNH2 3.1 inh | IDH1 autofl | IDH1 WT | IDH1 R132H conf
CSc1ccc(NC(=O)NCCN2CCc3ccccc3C2)cc1 | – | – | – | – | – | · | · | ·
Cc1onc(-c2c(F)cccc2Cl)c1C(=O)Nc1cc(S(=O)(=O)N2CCCCC2)ccc1O | 52.1µM | – | · | – | – | – | – | 35.5µM
COC(=O)C1=C[C@@H](C(=O)OC)[C@@H]2C3=C(C(=O)[C@@]2(CC(C)C)NC(=O)c2ccccc2)[C@H](C)n2c(=O)n(-c4ccccc4)c(=O)n2[C@@H]3C1 | · | · | – | · | · | · | · | ·
CC1CCCCC1NC(=O)c1cn(C)c2ccc(S(=O)(=O)N3CCCC3)cc2c1=O (centres undefined) | ? | – | – | – | – | – | – | 22µM
COc1ccc(C)cc1NC(=O)c1sc2ncnc(N3CCN(c4ccccn4)CC3)c2c1C | – | – | – | – | ? | · | · | ·
Cc1cc(NC(=O)CCC(=O)N(c2cccc(F)c2)C(C(=O)NC2CCCC2)c2ccc(C)o2)no1 (centres undefined) | ? | – | – | – | – | – | – | 22µM
Cc1nc(SCC(=O)N2CCOCC2)c2c(C)c(C)sc2n1 | – | – | – | – | – | · | · | ·
CC(=O)Oc1ccc2c(=O)c(Oc3ccccc3[N+](=O)[O-])coc2c1 | ? | – | – | – | – | – | – | 28µM
O=[N+]([O-])c1cc(C(F)(F)F)ccc1-n1nnc2ccccc21 | – | – | – | – | – | · | · | ·
O=c1[nH]c(=O)n(Cc2ccco2)c2c1C(C(F)(F)F)(C(F)(F)F)N=C(CCC1CCCCC1)N2 | – | – | – | – | · | · | · | ·
OCCNc1ncnc2c1c(-c1ccccc1)c(-c1ccccc1)n2Cc1ccco1 | – | – | – | – | – | · | · | ·
CCCOc1cccc(C2c3c(oc4ccc(F)cc4c3=O)C(=O)N2c2nc(C)c(C(C)=O)s2)c1 (centres undefined) | – | · | – | · | · | · | · | ·
Cc1ccc(-c2n[nH]c3c2C(c2ccccc2Cl)N(c2ccc(C(=O)O)cc2)C3=O)cc1 (centres undefined) | 11µM | · | – | · | · | – | 35µM | 7.1µM
COC(=O)c1ccc(C2c3c(-c4ccccc4O)n[nH]c3C(=O)N2Cc2cccnc2)cc1 (centres undefined) | ? | · | – | · | · | – | – | 39.8µM
COc1ccc(-c2csc3nc(C)nc(N4CCN(C(C)=O)CC4)c23)cc1OC | – | – | – | – | – | · | · | ·
NC(=O)CC(NC(=O)c1ccc(Br)cc1)c1ccc(N2CCN(c3ccccc3)CC2)c([N+](=O)[O-])c1 (centres undefined) | – | – | ? | – | – | · | · | ·
Cc1sc2nc(CSc3ccccc3)nc(N3CCC(C(N)=O)CC3)c2c1C | – | – | – | · | – | · | · | ·
CCc1ccc(C2c3c(-c4ccccc4)n[nH]c3C(=O)N2c2ccc(C(=O)O)cc2)cc1 (centres undefined) | 35µM | · | – | · | · | – | 25µM | 7.1µM
COc1ccc(C2CC(c3ccccc3)Oc3c(C)ccc(C)c32)cc1 (centres undefined) | · | · | – | · | · | · | · | ·
O=c1[nH]c(/C=C/c2ccc([N+](=O)[O-])cc2)c([N+](=O)[O-])c(=O)[nH]1 | 46µM | – | – | – | – | – | – | 32µM
Nc1c(C(=O)Nc2ccccc2)sc2nc(N3CCOCC3)c3c(c12)CCCC3 | – | · | · | – | – | · | · | ·
Cc1ccccc1CNC(=O)C(C)N(c1ccccc1)S(C)(=O)=O (centres undefined) | – | · | – | · | · | · | · | ·
CCn1cc(C(=O)NCc2ccco2)c(=O)c2cc(S(=O)(=O)N3CCC(C)CC3)ccc21 | 33µM | – | ? | – | – | – | – | 18µM
CSc1ccc(C2c3c(-c4ccccc4O)n[nH]c3C(=O)N2Cc2ccncc2)cc1 (centres undefined) | 39.8µM | · | – | · | · | – | – | 28.2µM
COc1cc(OC)cc(N(C(=O)C2COc3ccccc3O2)C(C(=O)NC2CCCCC2)c2ccc(O)cc2)c1 (centres undefined) | – | – | – | – | – | · | · | ·
SMILES | mIDH1 inhibitor | S-ASM inh | Anesthetic bind | hERG WT inh | KCNH2 3.1 inh | IDH1 autofl | IDH1 WT | IDH1 R132H conf
Cc1ccc(-c2c(C(=O)N3CCN(c4cccc(C)c4)C(C)C3)oc(=O)c3ccccc23)cc1 (centres undefined) | – | · | – | · | · | · | · | ·
COc1ccc(N(C(=O)C2COc3ccccc3O2)C(C(=O)NC2CCCCC2)c2ccccc2)cc1OC (centres undefined) | 5.2µM | – | – | – | – | – | – | 2.8µM
O=C(COc1ccc2ccccc2c1)N1CCN(C(=O)c2ccco2)CC1 | – | – | – | – | – | · | · | ·
Cc1cc(C)nc(SCC(=O)NC2=NN=C(c3ccc(Br)cc3)CS2)n1 | ? | – | – | – | – | – | – | 45µM
Cc1cccc(NC(=O)COc2ccc(/C=C\c3[nH]c(=O)[nH]c(=O)c3[N+](=O)[O-])cc2)c1 | 52µM | – | – | – | – | – | ? | 32µM
CCCc1noc2c1C(c1cc(Br)ccc1F)C(C#N)=C(N)N2 (centres undefined) | 52µM | – | – | – | – | – | – | 40µM
OCCN(CCO)c1ccc(C(c2ccccc2Cl)c2ccc(N(CCO)CCO)cc2Cl)c(Cl)c1 | 18µM | – | – | – | – | – | 40µM | 13µM
COc1ccc(CNC(N)=O)cc1 | – | – | · | – | – | · | · | ·
O=C(NC1CCCC1)C(c1ccsc1)N(C(=O)Cc1cccs1)c1ccccc1 (centres undefined) | ? | – | – | – | – | – | – | 2.8µM
CN(C)S(=O)(=O)Oc1ccc(C(=O)Nc2ccc([N+](=O)[O-])cc2)cc1 | – | – | – | – | – | · | · | ·
CCOC(=O)c1c(-c2ccc(C)o2)csc1NC(=O)CN(C)CC(=O)Nc1ccc(C)cc1 | ? | – | ? | – | – | – | – | 14µM
COc1ccc(-c2n[nH]c3c2C(c2ccc(OC)c(OC)c2)N(c2ccccc2)C3=O)cc1 (centres undefined) | ? | ? | – | – | – | – | – | 20µM
Cc1cc2oc3c(c(=O)c2cc1C)C(c1ccc(C(C)C)cc1)N(c1nc(C)c(C)s1)C3=O (centres undefined) | – | · | – | · | · | · | · | ·
CC(C)c1ccc(C2c3c(-c4ccccc4O)n[nH]c3C(=O)N2Cc2ccncc2)cc1 (centres undefined) | 15.8µM | · | ? | · | · | – | – | 22.4µM
